Test results published in PubChem BioAssay AID492997 (Johns Hopkins Ion Channel Center, 2010).
Screen size: about 4,900 compounds; about 2,000 (41%) were called active.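 Rule for the calls: active = thallium signal drop beyond 5 SD of the untreated control mean, on both duplicate plates; inactive = the rest.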 The set was probably picked from earlier hits. Only a sample is shown.

Assay: nonspecific activity without KCNK9 expression – cell-based, second counter screen, non-induced KCNK9-HEK293, counter-screen for KCNK9 inhibitor project, confirmation (AID 492997);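 for inhibition: plate controls were buffer only IC0 wells for no effect and SID17386958 at its maximal inhibitory level for full effect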
Details: non-induced KCNK9-HEK293, FluxOR thallium flux, at 10 µM; active compounds read high

Compound | inhibition
CC(C)(C)c1ccc(OC(=O)N2CCCCC2)cc1 | inactive
CCOC(=O)C1SC2(C(F)(F)C(F)F)CC1(O)c1c(c(OC)c3occc3c1OC)O2 (stereo unspecified) | inactive
CC(C)(C)c1ccc(CN2C(=O)CN=C(c3ccccc3)c3ccccc32)cc1 | 50% (active)
CC(C)n1c(=O)c(C=Nc2ccc(Br)cc2)c(O)n(Cc2ccco2)c1=O | inactive
CCCCCCN=C(CC)c1c(O)n(CCCC)c(=O)[nH]c1=O | 32% (active)
CCCCCCCCCCCCn1ccc(=N)cc1 | 29.5% (active)
